Binding signal data for 8 sequences are collected here from paper PMC7862700, “An all-to-all approach to the identification of sequence-specific readers for epigenetic DNA modifications on cytosine”.

Holding throughout (assay): DAPPL (digital affinity profiling via proximity ligation, sequencing); 10 mM Tris-HCl pH 7.5, 50 mM NaCl, 1 mM DTT, 4% glycerol, room temperature, 30 min; GST-TFs on glutathione beads, 16-mer random dsDNA library, 0.1% formaldehyde crosslink after washing; high values mean tight binding
What all share (settings): protein: recombinant; tags: N-terminal GST; dsDNA, one strand shown

The target of experiment [1] is T1, FLI1 (Homo sapiens, UniProt Q01543 1-452).
T1 sequence: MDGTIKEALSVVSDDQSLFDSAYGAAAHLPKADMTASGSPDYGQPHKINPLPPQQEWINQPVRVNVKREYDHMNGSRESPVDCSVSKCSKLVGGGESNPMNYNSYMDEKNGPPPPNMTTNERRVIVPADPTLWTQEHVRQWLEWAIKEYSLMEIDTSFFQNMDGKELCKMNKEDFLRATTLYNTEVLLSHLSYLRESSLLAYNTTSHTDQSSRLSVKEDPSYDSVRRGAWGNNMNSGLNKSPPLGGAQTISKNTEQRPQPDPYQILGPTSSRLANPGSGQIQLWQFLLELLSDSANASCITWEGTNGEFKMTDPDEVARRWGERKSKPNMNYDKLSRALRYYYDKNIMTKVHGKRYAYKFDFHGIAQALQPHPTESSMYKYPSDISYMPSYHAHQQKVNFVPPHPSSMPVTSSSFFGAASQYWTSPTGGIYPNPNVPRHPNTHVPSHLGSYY
The procedure, abridged:
(§1)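 Binding signal is defined as a hexamer's read frequency for one factor over its frequency for the tag-only sample. To obtain reads, GST-fused human transcription factors were expressed in yeast, captured on glutathione beads, barcoded with DNA and pooled with that sample. Pools met 200 nmole of a 16-mer random double-stranded DNA library in Tris/NaCl/DTT/glycerol buffer for 30 min at room temperature before washing, 0.1% formaldehyde crosslinking, proximity ligation (BsaI/T4 ligase, 1 h, 37 °C), PCR and Illumina NextSeq500 sequencing.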

The target in experiment [2] is T2, ELK1 (Homo sapiens, UniProt P19419 1-428).
T2 sequence: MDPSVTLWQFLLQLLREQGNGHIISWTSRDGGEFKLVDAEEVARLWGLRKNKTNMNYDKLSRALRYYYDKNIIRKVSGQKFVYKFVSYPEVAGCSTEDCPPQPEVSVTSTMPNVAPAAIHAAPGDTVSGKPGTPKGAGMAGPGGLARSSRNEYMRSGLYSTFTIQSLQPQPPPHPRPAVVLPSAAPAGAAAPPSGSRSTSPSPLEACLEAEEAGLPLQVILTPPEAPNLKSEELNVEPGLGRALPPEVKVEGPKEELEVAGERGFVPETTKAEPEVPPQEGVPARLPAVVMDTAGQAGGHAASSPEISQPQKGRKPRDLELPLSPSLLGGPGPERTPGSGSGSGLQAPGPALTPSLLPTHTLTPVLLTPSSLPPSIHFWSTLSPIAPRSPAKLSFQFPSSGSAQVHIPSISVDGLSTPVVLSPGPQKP
The method in brief: as §1

Experiment [3] deals with T3, GABPA (Homo sapiens, UniProt Q06546 1-454).
T3 sequence: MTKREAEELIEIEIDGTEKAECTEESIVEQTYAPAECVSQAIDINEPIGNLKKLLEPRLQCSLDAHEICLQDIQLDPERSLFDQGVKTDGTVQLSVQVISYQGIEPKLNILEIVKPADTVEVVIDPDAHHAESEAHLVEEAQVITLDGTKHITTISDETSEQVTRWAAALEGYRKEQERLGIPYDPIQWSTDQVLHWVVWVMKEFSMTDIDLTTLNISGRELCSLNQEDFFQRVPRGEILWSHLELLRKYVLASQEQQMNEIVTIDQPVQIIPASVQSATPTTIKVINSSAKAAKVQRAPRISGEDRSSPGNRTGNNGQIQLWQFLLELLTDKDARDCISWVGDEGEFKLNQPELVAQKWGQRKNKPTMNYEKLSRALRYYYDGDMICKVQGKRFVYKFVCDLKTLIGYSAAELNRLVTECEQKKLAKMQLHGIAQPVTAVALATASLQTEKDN
The method in brief: as §1

In experiment [4] the target is T4, ERG (Homo sapiens, UniProt P11308 1-479).
T4 sequence: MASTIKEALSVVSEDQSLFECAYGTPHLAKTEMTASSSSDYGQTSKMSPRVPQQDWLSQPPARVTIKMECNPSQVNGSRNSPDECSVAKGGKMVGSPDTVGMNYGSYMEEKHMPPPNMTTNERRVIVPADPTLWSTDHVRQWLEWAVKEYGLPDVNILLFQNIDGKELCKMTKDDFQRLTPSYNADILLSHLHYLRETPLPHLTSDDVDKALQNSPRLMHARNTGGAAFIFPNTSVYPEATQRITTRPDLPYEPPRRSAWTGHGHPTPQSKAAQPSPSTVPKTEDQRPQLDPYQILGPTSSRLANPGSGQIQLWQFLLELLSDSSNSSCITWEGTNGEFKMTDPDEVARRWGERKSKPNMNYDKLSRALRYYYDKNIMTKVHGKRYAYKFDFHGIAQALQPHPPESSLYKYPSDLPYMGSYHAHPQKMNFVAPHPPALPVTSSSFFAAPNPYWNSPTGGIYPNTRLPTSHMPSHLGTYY
The procedure, abridged: as §1

Experiment [5] has as its target ELF1 (Homo sapiens, UniProt P32519 1-619). The procedure, abridged: as §1
Experiment [6] addresses T5, EHF (Homo sapiens, UniProt Q9NZC4 1-300).
T5 sequence: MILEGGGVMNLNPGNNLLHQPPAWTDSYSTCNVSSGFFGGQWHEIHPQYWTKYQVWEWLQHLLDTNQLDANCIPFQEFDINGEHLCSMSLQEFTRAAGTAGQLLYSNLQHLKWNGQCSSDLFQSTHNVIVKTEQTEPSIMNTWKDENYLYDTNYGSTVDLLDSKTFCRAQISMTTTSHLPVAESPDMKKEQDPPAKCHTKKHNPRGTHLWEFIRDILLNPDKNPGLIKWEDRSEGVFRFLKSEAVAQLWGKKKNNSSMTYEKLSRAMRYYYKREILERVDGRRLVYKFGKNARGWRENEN
The method in brief:
as §1

Experiment [7] has as its target SPI1 (Homo sapiens, UniProt P17947 1-270). The method in brief:
as §1

In experiment [8] the target is SPIB (Homo sapiens, UniProt Q01892 1-262). The procedure, abridged:
as §1

For experiment [9], the target named is T6, ELK3 (Homo sapiens, UniProt P41970 1-407).
T6 sequence: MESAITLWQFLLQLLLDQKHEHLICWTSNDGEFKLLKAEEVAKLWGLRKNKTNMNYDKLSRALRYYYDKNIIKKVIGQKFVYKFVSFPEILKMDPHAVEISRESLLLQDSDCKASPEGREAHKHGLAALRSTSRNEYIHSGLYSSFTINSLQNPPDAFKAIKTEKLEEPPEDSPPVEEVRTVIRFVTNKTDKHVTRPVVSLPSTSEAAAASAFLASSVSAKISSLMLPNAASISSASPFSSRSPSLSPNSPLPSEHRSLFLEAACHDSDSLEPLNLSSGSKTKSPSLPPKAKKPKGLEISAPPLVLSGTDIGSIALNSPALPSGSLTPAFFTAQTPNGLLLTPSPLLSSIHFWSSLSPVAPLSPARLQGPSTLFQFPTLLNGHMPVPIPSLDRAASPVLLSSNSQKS
The method in brief:
as §1

Chain of SPIB (Q01892 whole entry): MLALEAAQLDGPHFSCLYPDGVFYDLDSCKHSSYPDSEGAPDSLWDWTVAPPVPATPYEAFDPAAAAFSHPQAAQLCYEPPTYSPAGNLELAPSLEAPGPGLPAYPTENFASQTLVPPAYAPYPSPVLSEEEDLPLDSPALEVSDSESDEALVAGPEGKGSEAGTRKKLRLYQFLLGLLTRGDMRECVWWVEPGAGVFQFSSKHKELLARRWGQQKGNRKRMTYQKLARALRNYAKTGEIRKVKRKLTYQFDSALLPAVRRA
Chain of ELF1 (P32519 whole entry): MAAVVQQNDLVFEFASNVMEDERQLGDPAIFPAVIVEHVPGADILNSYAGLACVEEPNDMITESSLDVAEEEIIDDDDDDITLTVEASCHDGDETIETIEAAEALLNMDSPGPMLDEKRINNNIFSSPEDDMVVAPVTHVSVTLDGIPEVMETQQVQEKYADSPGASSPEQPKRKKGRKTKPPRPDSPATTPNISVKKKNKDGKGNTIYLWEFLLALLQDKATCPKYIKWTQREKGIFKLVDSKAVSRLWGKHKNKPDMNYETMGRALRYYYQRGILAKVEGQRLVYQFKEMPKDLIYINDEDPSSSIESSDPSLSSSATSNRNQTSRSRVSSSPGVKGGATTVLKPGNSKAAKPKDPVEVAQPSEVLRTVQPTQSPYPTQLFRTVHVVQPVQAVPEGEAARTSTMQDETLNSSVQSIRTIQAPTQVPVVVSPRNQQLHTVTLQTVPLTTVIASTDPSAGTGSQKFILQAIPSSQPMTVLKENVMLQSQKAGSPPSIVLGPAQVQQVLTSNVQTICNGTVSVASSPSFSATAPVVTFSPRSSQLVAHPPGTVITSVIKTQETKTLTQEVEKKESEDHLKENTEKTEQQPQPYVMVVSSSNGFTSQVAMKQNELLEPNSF

Consider TATATC, for which the binding signal is 1.6 fold enrichment (6-mer frequency, TF over GST control) in [1]; 1.62 fold enrichment (6-mer frequency, TF over GST control) in experiment [2]; 1.55 fold enrichment (6-mer frequency, TF over GST control) in experiment [3]; 1.48 fold enrichment (6-mer frequency, TF over GST control) in experiment [4]; 1.58 fold enrichment (6-mer frequency, TF over GST control) in experiment [5]; 1.59 fold enrichment (6-mer frequency, TF over GST control) in experiment [6]. Further, the binding signal in [7] is 1.54 fold enrichment (6-mer frequency, TF over GST control); in experiment [8], 1.67 fold enrichment (6-mer frequency, TF over GST control); in [9], 1.42 fold enrichment (6-mer frequency, TF over GST control).
Take CATCTT: the binding signal in experiment [1] was 1.18 fold enrichment (6-mer frequency, TF over GST control); in experiment [2], 1.27 fold enrichment (6-mer frequency, TF over GST control); in experiment [3], 1.17 fold enrichment (6-mer frequency, TF over GST control); in [4], 1.27 fold enrichment (6-mer frequency, TF over GST control); in experiment [5], 1.25 fold enrichment (6-mer frequency, TF over GST control); in experiment [6], 1.2 fold enrichment (6-mer frequency, TF over GST control). In addition, the binding signal is 1.21 fold enrichment (6-mer frequency, TF over GST control) in experiment [7]; 1.21 fold enrichment (6-mer frequency, TF over GST control) in experiment [8]; 1.29 fold enrichment (6-mer frequency, TF over GST control) in experiment [9].
For TATGAT, the binding signal was 1.21 fold enrichment (6-mer frequency, TF over GST control) in experiment [1]; 1.18 fold enrichment (6-mer frequency, TF over GST control) in experiment [2]; 1.22 fold enrichment (6-mer frequency, TF over GST control) in [3]; 1.2 fold enrichment (6-mer frequency, TF over GST control) in experiment [4]; 1.24 fold enrichment (6-mer frequency, TF over GST control) in experiment [5]; 1.27 fold enrichment (6-mer frequency, TF over GST control) in [6]. Besides, the binding signal in [7] is 1.18 fold enrichment (6-mer frequency, TF over GST control); in experiment [8], 1.23 fold enrichment (6-mer frequency, TF over GST control); in experiment [9] it was 1.23 fold enrichment (6-mer frequency, TF over GST control).
On to AGCTCC, for which the binding signal in [1] is 1.38 fold enrichment (6-mer frequency, TF over GST control); in experiment [2], 1.23 fold enrichment (6-mer frequency, TF over GST control); in experiment [3] it was 1.32 fold enrichment (6-mer frequency, TF over GST control); in experiment [4] it was 1.2 fold enrichment (6-mer frequency, TF over GST control); in experiment [5], 1.28 fold enrichment (6-mer frequency, TF over GST control); in [6] it was 1.31 fold enrichment (6-mer frequency, TF over GST control). For the same sequence, the binding signal is 1.25 fold enrichment (6-mer frequency, TF over GST control) in [7]; 1.21 fold enrichment (6-mer frequency, TF over GST control) in [8]; 1.17 fold enrichment (6-mer frequency, TF over GST control) in experiment [9].
In the case of AATGCT, the binding signal in [1] was 1.16 fold enrichment (6-mer frequency, TF over GST control); in experiment [2] it was 1.17 fold enrichment (6-mer frequency, TF over GST control); in experiment [3] it was 1.14 fold enrichment (6-mer frequency, TF over GST control); in experiment [4] it was 1.16 fold enrichment (6-mer frequency, TF over GST control); in experiment [5] it was 1.16 fold enrichment (6-mer frequency, TF over GST control); in [6] it was 1.14 fold enrichment (6-mer frequency, TF over GST control). For the same sequence, the binding signal in [7] is 1.12 fold enrichment (6-mer frequency, TF over GST control); in [8] it was 1.16 fold enrichment (6-mer frequency, TF over GST control); in experiment [9] it was 1.12 fold enrichment (6-mer frequency, TF over GST control).
For the sequence AACATA, the binding signal was 1.23 fold enrichment (6-mer frequency, TF over GST control) in [1]; 1.26 fold enrichment (6-mer frequency, TF over GST control) in experiment [2]; 1.29 fold enrichment (6-mer frequency, TF over GST control) in experiment [3]; 1.26 fold enrichment (6-mer frequency, TF over GST control) in [4]; 1.28 fold enrichment (6-mer frequency, TF over GST control) in experiment [5]; 1.31 fold enrichment (6-mer frequency, TF over GST control) in [6]. Also, the binding signal was 1.21 fold enrichment (6-mer frequency, TF over GST control) in experiment [7]; 1.22 fold enrichment (6-mer frequency, TF over GST control) in experiment [8]; 1.25 fold enrichment (6-mer frequency, TF over GST control) in experiment [9].
With CTTTTC, the binding signal in experiment [1] is 1.44 fold enrichment (6-mer frequency, TF over GST control); in experiment [2] it was 1.51 fold enrichment (6-mer frequency, TF over GST control); in experiment [3], 1.34 fold enrichment (6-mer frequency, TF over GST control); in [4], 1.43 fold enrichment (6-mer frequency, TF over GST control); in experiment [5], 1.38 fold enrichment (6-mer frequency, TF over GST control); in experiment [6] it was 1.39 fold enrichment (6-mer frequency, TF over GST control). For the same sequence, the binding signal in experiment [7] was 1.65 fold enrichment (6-mer frequency, TF over GST control); in experiment [8], 1.53 fold enrichment (6-mer frequency, TF over GST control); in [9] it was 1.23 fold enrichment (6-mer frequency, TF over GST control).
In the case of GCTCCA, the binding signal in experiment [1] is 1.23 fold enrichment (6-mer frequency, TF over GST control); in [2], 1.17 fold enrichment (6-mer frequency, TF over GST control); in experiment [3], 1.33 fold enrichment (6-mer frequency, TF over GST control); in experiment [4], 1.18 fold enrichment (6-mer frequency, TF over GST control); in experiment [5], 1.2 fold enrichment (6-mer frequency, TF over GST control); in experiment [6], 1.19 fold enrichment (6-mer frequency, TF over GST control). The binding signal in experiment [7] was 1.28 fold enrichment (6-mer frequency, TF over GST control); in experiment [8] it was 1.3 fold enrichment (6-mer frequency, TF over GST control); in experiment [9], 1.17 fold enrichment (6-mer frequency, TF over GST control).
